From paper PMC4552634, “A New Set of Chemical Starting Points with Plasmodium falciparum Transmission-Blocking Potential for Antimalarial Drug Discovery” (PLoS ONE, 2015)
Like-named read-outs stand apart in the source and are kept apart here. Among all 13,000 compounds or so, about 3,200 (25%) showed an effect of 50% or more. Some of the results follow.

System: P. falciparum stage V gametocytes
Set-up: BacTiter-Glo ATP luminescence viability of purified stage V gametocytes in 384-well plates, per cent inhibition versus DMSO
Settings: 48 h, 5 µM, inhibitor

| Structure (SMILES) | % Inhibition [%] | % Inhibition (% Inhibition) [%] |
| --- | --- | --- |
| CC(C)C(=O)NC(Nc1ccc([N+](=O)[O-])cc1)C(Cl)(Cl)Cl (stereo not drawn) [TCMDC-125799] | 71.39 | – |
| CN1CCC(C(=O)Nc2ccc(-c3ccc(-c4nc5cc(C(F)(F)F)ccc5[nH]4)s3)cc2)CC1 [TCMDC-132183] | -1.127 | – |
| CC(=O)Oc1c(C(=O)C2CCC(C(C)(C)C)CC2)c(OC(C)=O)c2ccccc2c1OC(C)=O (stereo not drawn) [TCMDC-138179] | 0.9625 | – |
| O=C(Nc1ccc(-c2ccc(-c3nc4cc(C(F)(F)F)ccc4[nH]3)s2)cc1)c1ccoc1 [TCMDC-136842] | -23.12 | – |
| CC[C@H]1CN2CC[C@H]1C[C@H]2[C@H](O)c1cc(N2CCCC2)nc2ccc(OC)cc12 [TCMDC-141217] | -33.27 | – |
| COc1cc(NCCCNCc2cn(S(=O)(=O)c3ccccc3)c3ccccc23)nc2ccccc12 [TCMDC-140214] | 73.5 | – |
| O=C1Nc2cccc3c2C1(CCCCN1CCC(c2cc4ccncc4[nH]2)CC1)CCC3 (stereo not drawn) [TCMDC-141221] | – | 84.1 |
| COc1ccc(CN(C)C(=O)CCNS(=O)(=O)c2ccc3c(c2)OCCCO3)cc1F [TCMDC-125302] | 27.77 | – |
| CN(C)CCC(O)(c1ccc(Br)cc1)c1cccnc1 (stereo not drawn) [TCMDC-131412] | -6.865 | – |
| Cc1ccc(NC(=O)c2ccc3ncccc3c2)cc1OC1CCN(CCC(C)C)CC1 [TCMDC-133975] | 32.86 | – |
| COc1ccc(CNC2CCN(C)CC2)cc1-c1ccc(S(=O)(=O)NCCc2ccccn2)s1 [TCMDC-132256] | 13.25 | – |
| COc1ccc(NS(=O)(=O)c2ccccc2Br)cc1N1CCN(C)CC1 [TCMDC-139092] | -23.57 | – |
| CN(C)CCCOc1ccc(CN2CCC(c3c[nH]c4ccc(NCC5CCCCC5)cc34)CC2)cc1 [TCMDC-140737] | 96.97 | – |
| O=C(/C=C/c1cccc(C(F)(F)F)c1)NCCCCCN1CCC(c2c[nH]c3ccccc23)CC1 [TCMDC-139212] | -27.28 | – |
| CC1(C)N=C(N)N=C(N)N1OCc1ccc2ccccc2c1 [TCMDC-125513] | 17.08 | – |
| COc1ccc(NC(=O)[C@H](CC(C)C)Nc2cc(C)nc(NCCc3ccccc3)n2)cc1 [TCMDC-134778] | 31.74 | – |
| CC(=O)Nc1ncc(C(=O)Nc2cccc(-c3ccc(-c4nc5ccccc5[nH]4)cc3)c2)s1 [TCMDC-136917] | 7.51 | – |
| N=C(N)NCCCCN(Cc1ccccc1)c1ccccc1 [TCMDC-131834] | 24.97 | – |
| CC1(C)N=C(N)N=C(N)N1c1ccc([N+](=O)[O-])cc1 [TCMDC-124128] | 35.22 | – |
| N#Cc1ccc(-c2cnc3ccc(NCc4ccc(S(N)(=O)=O)cc4)nn23)cc1 [TCMDC-124515] | 21.95 | – |
| COc1ccc2ncc(F)c(CCN3CCC(NCc4cc(C)c5c(c4)OCCO5)CC3)c2n1 [TCMDC-136209] | 19.66 | – |

| Structure (SMILES) | % Inhibition [%] | % Inhibition (% Inhibition) [%] |
| --- | --- | --- |
| CCOc1cc(C(=O)NC2CC(C)(C)NC(C)(C)C2)ccc1-c1cc2cc(Cl)c(Cl)cc2[nH]1 [TCMDC-139960] | 72.27 | – |
| O=C(C1CC1c1ccccc1)N(Cc1ccc(-c2ccc(CNCCc3ccccc3)cc2)cc1)C1CCNCC1 (stereo not drawn) [TCMDC-141443] | 108.5 | – |
| CCC(ON1C(N)=NC(N)=NC1(C)C)c1ccccc1 (stereo not drawn) [TCMDC-131604] | -12.67 | – |
| CN(C)CCCNc1nccc(N(C)c2ccc(NC(=O)Nc3cc(C(F)(F)F)ccc3F)cc2)n1 [TCMDC-141633] | 100.7 | – |
| O=C(Nc1ccc(C(=O)N(Cc2ccc3c(c2)OCO3)C2CCCC2)cc1)c1cccs1 [TCMDC-125341] | 18.48 | – |
| O=C1Nc2cccc3c2C1(CCCCN1CCC(c2cc4ccncc4[nH]2)CC1)CCC3 (stereo not drawn) [TCMDC-141151] | – | 27.49 |
| O=C(N[C@@H](Cc1ccccc1)C(=O)NCCN1CCCC1)c1ccc(O)c(-c2ccc(Cl)c(Cl)c2)c1 [TCMDC-140829] | 26.26 | – |
| Cc1cc(=O)c(-c2cccc(Oc3ccc(Cl)cc3)c2)c(C)[nH]1 [TCMDC-137415] | 52.21 | – |
| C=C[C@H]1CN2CC[C@H]1C[C@H]2[C@H](O)c1ccnc2ccc(OC)cc12 [TCMDC-123939] | – | 23.69 |
| Cc1cc(C)c(-c2n[nH]c3c2C(c2cccc(Cl)c2)N(Cc2ccco2)C3=O)c(O)c1 (stereo not drawn) [TCMDC-125307] | -65.67 | – |
| COCCNCc1cccc(-c2ccc3c(Nc4cc(O)c(Cl)cc4F)ccnc3c2)c1 [TCMDC-138429] | 38.53 | – |
| CC(C)(C)c1ccc(-c2nc3c(ccc4nc(N)nc(N)c43)[nH]2)cc1 [TCMDC-137984] | 112.2 | – |
| Cc1[nH]c(C)c(C2CCC(c3ccc(Cl)cc3)CC2)c(=O)c1Cl (stereo not drawn) [TCMDC-137423] | 63.6 | – |
| CC(C)CNCc1cccc(-c2cccc(CNC3CCN(Cc4ccccc4)CC3)c2)c1 [TCMDC-140479] | 106.4 | – |
| Cc1cccc2[nH]c(-c3cccc(-c4ccc(NC(=O)c5ccoc5)cc4)c3)nc12 [TCMDC-136847] | 83.68 | – |
| CC(C)(C)c1ccc(CN2CCC(NC(=O)c3ccc(-c4ccccc4F)s3)CC2)cc1 [TCMDC-134349] | 3.235 | – |
| CCOC(=O)C(CO)NC(=O)c1ccc([N+](=O)[O-])o1 (stereo not drawn) [TCMDC-131608] | 22.85 | – |
| COc1cc(Cc2cnc(N)nc2N)cc(OCCCCCCC(=O)O)c1OC [TCMDC-137630] | -3.564 | – |
| N[C@@H](CCNCc1ccc(-c2cccnc2)cc1)Cc1ccc(F)c(F)c1 [TCMDC-132122] | 33.59 | – |
| CCCNCCc1ccc(NS(=O)(=O)c2cccc(-c3ccc(Cl)cc3)c2)cc1 [TCMDC-141448] | 32.49 | – |
| O=C(CNC(=O)c1ccc(O)cc1)Nc1cccc(-c2cccc(-c3nc4ccc(C(F)(F)F)cc4[nH]3)c2)c1 [TCMDC-136816] | 11.2 | – |
